# Measurements published in PubChem BioAssay (NCATS).
# Values joined by “and” are separate entries in the source; they are usually repeats but may differ in a detail not shown here. Equal entries are not always repeated. Inconclusive results are not listed. A call without a number means that no potency is given here. Some structures have more than one record in an assay (separate samples or runs), and their calls can disagree. Active and inactive are the calls of the source. Calls come from the whole dose curve; as a rule, active = well fitted curve in the direction sought with a large enough effect; inconclusive = small, poorly fitted or top-dose-only effect, or another doubt; inactive = no such curve, though single readings can be large; an effect the other way counts as inactive or inconclusive.
# Columns and labels:
# [1] = target: Cytochrome P450 3A7 (Homo sapiens) (UniProt P24462); assay: Cytochrome P450 family 3 subfamily A member 7 (CYP3A7) small molecule antagonists: luciferase biochemical qHTS assay (AID 1963596); note: nearly all actives have a fitted effect of over 40% in size
# Sequence of Cytochrome P450 3A7 (Homo sapiens) (P24462 whole entry, looked up): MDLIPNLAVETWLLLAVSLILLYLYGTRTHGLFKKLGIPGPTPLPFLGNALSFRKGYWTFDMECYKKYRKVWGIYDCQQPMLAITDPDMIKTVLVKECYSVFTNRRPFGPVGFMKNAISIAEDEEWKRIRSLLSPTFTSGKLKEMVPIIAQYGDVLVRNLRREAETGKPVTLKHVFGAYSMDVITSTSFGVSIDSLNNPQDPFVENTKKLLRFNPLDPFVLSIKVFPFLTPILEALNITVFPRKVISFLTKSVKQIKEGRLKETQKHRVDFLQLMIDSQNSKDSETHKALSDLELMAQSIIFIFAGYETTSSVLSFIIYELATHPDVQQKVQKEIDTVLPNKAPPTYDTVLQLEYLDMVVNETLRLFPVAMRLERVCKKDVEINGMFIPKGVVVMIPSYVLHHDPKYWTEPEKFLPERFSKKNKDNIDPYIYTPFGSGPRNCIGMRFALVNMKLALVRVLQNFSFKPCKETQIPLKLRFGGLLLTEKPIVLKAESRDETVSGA
# Procedure, shortened: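 Compounds were screened in qHTS format for interference with CYP3A7 turnover of a proluciferin substrate. Reactions ran 1 h at room temperature after NADPH regeneration solution was added, then luciferin product was detected by luminescence.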
# [2] = Viability qHTS for spleen associated tyrosine kinase inhibitor (SYKi) naive MV4-11 cells (AID 1963823); note: nearly all actives have a fitted effect of over 40% in size; note: potency is the fitted concentration of half-maximal effect
# Procedure, shortened: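 SYK inhibitor-naive MV4-11 cells, 500 per well, exposed to compounds for 72 hr at 37 C, 5% CO2. Viability read as CellTiter-Glo luminescence after 10 min at room temperature.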
# [3] = Viability qHTS for spleen associated tyrosine kinase inhibitor (SYKi) drug resistant MV4-11 cells (AID 1963824); note: nearly all actives have a fitted effect of over 35% in size; note: potency is the fitted concentration of half-maximal effect
# Procedure, shortened: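 SYK-inhibitor-resistant MV4-11 AML cells were seeded at 500 per well onto compound and cultured 72 hours (37 °C, 5% CO2). CellTiter-Glo was then added, and after 10 min at room temperature, luminescence gave viability.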
# [4] = Cellular viability qHTS for adrenocortical cancer (ACC) cell line SW-13 (AID 1963989); details: SW-13 ACC cells viability, CellTiter-Glo, 48 h; activity (max response): stronger effect = lower value;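 note: cells grown in serum-free medium with ITS supplement; nearly all actives have a fitted effect of over 65% in size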
# Procedure, shortened: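 Luminescent ATP read-out (CellTiter-Glo, 20 min at room temperature) measured metabolically competent SW-13 cells after 48 h compound treatment. Final concentrations spanned up to 46 uM; bortezomib served as positive control.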
# [5] = Cellular viability qHTS for adrenocortical cancer (ACC) cell line NCI-H295R (AID 1963990); note: nearly all actives have a fitted effect of over 60% in size
# Procedure, shortened: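 IC50 and maximal efficacy derive from four-parameter logistic modelling of titration curves, with reads scaled between DMSO-only wells (0%) and doxorubicin hydrochloride (100% inhibition). Compounds spanned up to 46 uM over 48 h.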
# [6] = Quantitative highthroughput screen to assess conditional lethalithy of P12 Ichikawa cells grown in RPMI1640 with dialyzed fetal bovine serum (RPMI+ds) (AID 1963880); details: Potency: P12-Ichikawa viability; note: nearly all actives have a fitted effect of over 35% in size
# Procedure, shortened: (§1)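 Each medium arm—HPLM with 10% dialyzed FBS, or RPMI1640 with 5 mM glucose and 10% untreated or dialyzed FBS—was screened against an 11-point, 3-fold compound titration for 48 h at 37 °C, with CellTiter-Glo luminescence as endpoint.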
# [7] = Quantitative highthroughput screen to assess conditional lethalithy of NOMO1 cells grown in RPMI1640 with dialyzed fetal bovine serum (RPMI+ds) (AID 1963877); note: series mostly up to about 46 µM; nearly all actives have a fitted effect of over 30% in size
# Procedure, shortened: as §1
# [8] = Quantitative highthroughput screen to assess conditional lethalithy of P12 Ichikawa cells grown in Human Plasma-Like Medium with dialyzed fetal bovine serum (HPLM+ds) (AID 1963879); details: Potency: viability; note: series mostly up to about 46 µM; nearly all actives have a fitted effect of over 35% in size
# Procedure, shortened: as §1
# [9] = Quantitative highthroughput screen to assess conditional lethalithy of P12 Ichikawa cells grown in RPMI1640 with untreated serum (RPMI+s) (AID 1963881); details: Potency: viability; note: nearly all actives have a fitted effect of over 35% in size; note: potency is the fitted concentration of half-maximal effect; for Viability: series mostly up to about 46 µM
# Procedure, shortened: as §1
# [10] = Quantitative highthroughput screen to assess conditional lethalithy of SEM cells grown in RPMI1640 with dialyzed fetal bovine serum (RPMI+ds) (AID 1963884)
# Procedure, shortened: as §1
# [11] = Quantitative highthroughput screen to assess conditional lethalithy of NOMO1 cells grown in RPMI1640 with untreated serum (RPMI+s) (AID 1963876); note: nearly all actives have a fitted effect of over 35% in size; note: potency is the fitted concentration of half-maximal effect
# Procedure, shortened: as §1
# [12] = Quantitative highthroughput screen to assess conditional lethalithy of SEM cells grown in Human Plasma-Like Medium with dialyzed fetal bovine serum (HPLM+ds) (AID 1963882)
# Procedure, shortened: as §1
# [13] = Quantitative highthroughput screen to assess conditional lethalithy of NOMO1 cells grown in Human Plasma-Like Medium with dialyzed fetal bovine serum (HPLM+ds) (AID 1963878); note: nearly all actives have a fitted effect of over 35% in size; note: potency is the fitted concentration of half-maximal effect
# Procedure, shortened: as §1
structure (smiles),measurement,setting,value
CC(Cc1ccc(O)cc1)NCC(O)c1cc(O)cc(O)c1 (stereo unspecified),Potency,[1],inactive
same,Potency,[2],inactive
same,Potency,[3],inactive
same,activity (max response),[4],10.9% (inactive)
same,Potency,[5],inactive
CC(=O)C1CCOC1=O (stereo unspecified),Potency,[1],inactive
same,Potency,[2],inactive
same,Potency,[3],inactive
same,activity (max response),[4],9.4% (inactive)
same,Potency,[5],inactive
CC(C)(C)NCC(O)c1ccccc1Cl (stereo unspecified),Potency,[1],inactive
same,Potency,[2],inactive
same,Potency,[3],inactive
same,activity (max response),[4],3.76% (inactive)
CNC(C)(C)Cc1ccccc1,Potency,[1],inactive
same,Potency,[2],inactive
same,Potency,[3],inactive
same,activity (max response),[4],-4.09% (inactive)
same,Potency,[5],inactive
[N-]=[N+]=CC(=O)OC[C@H](N)C(=O)O,Potency,[1],inactive
same,Potency,[2],inactive
same,Potency,[3],inactive
same,activity (max response),[4],-8.61% (inactive)
CN1CCN(C(=O)O[C@H]2c3nccnc3C(=O)N2c2ccc(Cl)cn2)CC1,Potency,[1],inactive
same,Potency,[2],inactive
same,Potency,[3],inactive
same,Potency,[6],inactive
same,activity (max response),[4],9.33% (inactive)
same,Potency,[5],inactive
CC(Cc1ccccc1)N(C)Cc1ccco1 (stereo unspecified),Potency,[1],inactive
same,Potency,[2],inactive
same,Potency,[3],inactive
same,activity (max response),[4],-0.53% (inactive)
same,Potency,[5],inactive
C[C@H]1C(=O)O[C@@H]2CCN3CC=C(COC(=O)[C@](C)(O)[C@]1(C)O)[C@H]23,Potency,[1],inactive
same,Potency,[2],inactive
same,Potency,[3],inactive
same,activity (max response),[4],-4.54% (inactive)
OC(O)C(Cl)(Cl)Cl,Potency,[1],inactive
same,Potency,[2],inactive
same,Potency,[3],inactive
same,activity (max response),[4],12.7% (inactive)
same,Potency,[5],inactive
Cn1c(CCCC(=O)O)nc2cc(N(CCCl)CCCl)ccc21,Potency,[1],inactive
same,Potency,[2],inactive and 11.8 µM (active)
same,Potency,[3],inactive and 11.8 µM (active)
same,Potency,[7],inactive
same,Potency,[8],inactive
same,activity (max response),[4],2.81% (inactive) and -9.72% (inactive)
same,Potency,[5],inactive
O=P1(N(CCCl)CCCl)NCCCO1 (stereo unspecified),Potency,[1],inactive
same,Potency,[2],inactive
same,Potency,[3],inactive
same,Potency,[9],14.8 µM (active)
same,Potency,[10],9.35 µM (active)
same,activity (max response),[4],0.4% (inactive) and 11% (inactive)
same,Potency,[5],inactive
CCC1(c2ccccc2)CCC(=O)NC1=O (stereo unspecified),Potency,[1],inactive
same,Potency,[2],21.1 µM (active)
same,Potency,[3],13.3 µM (active)
same,activity (max response),[4],7.87% (inactive)
same,Potency,[5],inactive
Cc1cn(C[C@H](N)C(=O)O)c(=O)n(Cc2cc(-c3ccccc3)sc2C(=O)O)c1=O,Potency,[1],inactive
same,Potency,[2],inactive
same,Potency,[3],inactive
CCNc1nc(Cl)nc(NCC)n1,Potency,[1],inactive
same,Potency,[2],inactive
same,Potency,[3],inactive
same,activity (max response),[4],-2.51% (inactive)
same,Potency,[5],inactive
C[C@@H](N)[C@@H](O)c1ccccc1,Potency,[1],inactive
same,Potency,[2],inactive
same,Potency,[3],inactive
same,activity (max response),[4],3.81% (inactive)
same,Potency,[5],inactive
CN1C(=O)C(Cc2ccc3ccccc3c2)N=C(c2ccc(O)cc2)c2cc(Cl)ccc21 (stereo unspecified),Potency,[1],inactive
same,Potency,[2],20.6 µM (active)
same,Potency,[3],13 µM (active)
CN1C(=O)CCS(=O)(=O)C1c1ccc(Cl)cc1 (stereo unspecified),Potency,[1],inactive
same,Potency,[2],inactive
same,Potency,[3],inactive
same,Potency,[11],inactive
same,Potency,[9],inactive
same,Potency,[12],inactive
same,activity (max response),[4],1.09% (inactive) and -1.33% (inactive)
same,Potency,[5],inactive
CSCC[C@@H](NC(=O)[C@@H](Cc1ccccc1)NC(=O)CNC(=O)CNC(=O)[C@@H](N)Cc1ccc(O)cc1)C(=O)O,Potency,[1],inactive
same,Potency,[2],inactive
same,Potency,[3],inactive
same,Potency,[7],inactive
same,Potency,[13],inactive
same,Potency,[8],inactive
same,activity (max response),[4],3.41% (inactive)
same,Potency,[5],inactive
NCc1cccnc1,Potency,[1],inactive
same,Potency,[2],inactive
same,Potency,[3],inactive
same,activity (max response),[4],4.01% (inactive)
COc1ccccc1N1CCNCC1,Potency,[1],inactive
same,Potency,[2],inactive
same,Potency,[3],inactive
same,activity (max response),[4],-19.4% (inactive)
CC(CC(C(N)=O)(c1ccccc1)c1ccccc1)N(C)C (stereo unspecified),Potency,[1],inactive
same,Potency,[2],inactive
same,Potency,[3],inactive
same,activity (max response),[4],5.97% (inactive)
same,Potency,[5],inactive
O=C1CC[C@@]2(O)[C@H]3Cc4ccc(O)c5c4[C@@]2(CCN3CC2CC2)[C@H]1O5,Potency,[1],inactive
same,Potency,[2],inactive
same,Potency,[3],inactive
same,Potency,[11],7.43 µM (active)
same,Potency,[13],9.35 µM (active)
same,Potency,[8],inactive
same,Potency,[12],inactive
same,Potency,[5],inactive
CCN(CC)C(C)C(=O)c1ccccc1 (stereo unspecified),Potency,[1],inactive
same,Potency,[2],inactive
same,Potency,[3],inactive
same,activity (max response),[4],11.1% (inactive)
O=c1[nH]oc2c1CCNC2,Potency,[1],inactive
same,Potency,[2],inactive
same,Potency,[3],inactive
same,activity (max response),[4],5.4% (inactive)
same,Potency,[5],inactive
Cc1ccc(Cl)c(O)c1,Potency,[1],inactive
same,Potency,[2],inactive
same,Potency,[3],inactive
same,activity (max response),[4],12.5% (inactive)
same,Potency,[5],inactive
O=[N+]([O-])/N=C1\NCCN1Cc1ccc(Cl)nc1,Potency,[1],inactive
same,Potency,[2],inactive
same,Potency,[3],inactive
same,activity (max response),[4],-5.88% (inactive)
NN=C(N)N,Potency,[1],inactive
same,Potency,[2],inactive
same,Potency,[3],inactive
same,activity (max response),[4],12.8% (inactive)
NCC(CC(=O)O)c1ccc(Cl)cc1 (stereo unspecified),"activity change, negative = inhibition",[1],-9.7% [at 0.91 µM] (inactive)
same,viability (% of control),[2],90.7% [at 0.588 µM] (inactive)
same,"viability, % of control",[3],103% [at 0.588 µM] (inactive)
same,activity (max response),[4],-6.89% (inactive)
same,"activity change, negative = viability loss",[5],-4.36% [at 0.587 µM] (inactive)
CCN(C(C)=O)c1cccc(-c2ccnc3c(C#N)cnn23)c1,Potency,[1],inactive
same,Potency,[2],inactive
same,Potency,[3],inactive
same,activity (max response),[4],-7.67% (inactive)
same,Potency,[5],inactive
O=C(O)CCCCCCNC1c2ccccc2CCc2ccccc21,Potency,[1],inactive
same,Potency,[2],0.473 µM (active)
same,Potency,[3],inactive
same,activity (max response),[4],1.72% (inactive)
same,Potency,[5],inactive
CCOC(=O)NC(O)C(Cl)(Cl)Cl (stereo unspecified),Potency,[1],inactive
same,Potency,[2],inactive
same,Potency,[3],inactive
same,activity (max response),[4],3.24% (inactive)
